Screening results as filed in PubChem.
Compounds with a hit are over-represented: about 1.3% of the library has one in this group of screens.
Gli-Sufu block: antagonists of Gli-Sufu signaling; Sufu-KO-LIGHT fibroblasts, Gli luciferase reporter luminescence; inhibition, % at 5 µM; 340,000 compounds, 0.74% hits; AID 588413;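 active means inhibition above about 55%, limit read from the data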;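 further: 0% = DMSO-treated cells and 100% = wells with medium but no cells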
NCOA3 inh: human NCOA3 inhibition | HEK293 GAL4-SRC3 luciferase reporter, luminescence | inhibition, % at 3.6 µM | 360,000 compounds, 0.17% hits | AID 588352;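 active means inhibition above a per-campaign cutoff, the mean of all compounds plus 3 SD, cut at about 60% in these data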;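 further: 0% = DMSO-treated cells and 100% = gossypol-treated cells at 36 µM; higher means less SRC3-driven luciferase light from the GAL4 reporter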
NR5A2 inv ag: inverse agonists of human LRH-1 (NR5A2). inhibition, % at 3.6 µM. 360,000 compounds, 0.13% hits. O00482. HEK293T StAR-luciferase reporter, LRH-1 transfected, 24 h;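 active means inhibition above the mean inhibition of all tested compounds plus 3 SD, cut at about 73% in these data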;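 further: 0% = DMSO wells and 100% = reporter-only cells lacking LRH-1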
SRC2 inh: human SRC2 (NCOA2) inhibition; inhibition, % at 9 µM; 370,000 compounds, 0.17% hits; HEK293 GAL4-SRC2 luciferase reporter, luminescence; AID 651957; Q15596;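 active means inhibition above the mean inhibition of all tested compounds plus 3 SD, set per campaign, cut at about 52% in these data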;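 further: 0% = DMSO treated cells and 100% = cells given Gossypol at 36 µM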
NCOA1 inh: inhibitors of human steroid receptor coactivator 1 (SRC1); Q15788; HEK293 GAL4-SRC1 luciferase reporter, luminescence; inhibition, % at 3.6 µM; 360,000 compounds, 0.12% hits; AID 588354;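 active means inhibition above the campaign mean plus 3 SD, with each screening campaign given its own cutoff, cut at about 60% in these data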;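 further: 0% = DMSO treated cells and 100% = gossypol at 36 µM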
COUP-TFII inh: inhibitors of human COUP-TFII (NR2F2); P24468; HEK293T NGFI-A luciferase reporter, luminescence; inhibition, % at 8.6 µM; 370,000 compounds, 0.7% hits;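 active means inhibition above a per-plate cutoff, mean inhibition of test wells between control levels plus 3 SD, cut at about 38% in these data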;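 further: cells cotransfected with COUP-TFII expression vector driving the NGFI-A reporter; 0% = median of COUP-TF2 test wells and 100% = reporter-only cells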
VP16 Luc counter: counter-screen for COUP-TFII antagonists: inhibitors of VP16; shares compounds with COUP-TFII inh; HEK293 Gal4-VP16 luciferase reporter, luminescence; 2,500 compounds, 25% hits; inhibition, % at 8.5 µM; in the data active means inhibition above about 13%
COUP-TFII conf: confirmation of human COUP-TFII (NR2F2) inhibitors | shares compounds with COUP-TFII inh | HEK293 NGFI-A luciferase reporter, luminescence | inhibition, % at 8.5 µM | 2,500 compounds, 45% hits | AID 687008;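 active means mean inhibition over three repeats above a set limit taken from the earlier primary screen, cut at about 38% in these data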;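 further: 100% = cells given the luciferase reporter alone without the COUP-TF2 vector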
Numbers without * were called inactive; nt = not tested or not shown.

SMILES | Gli-Sufu block | NCOA3 inh | NR5A2 inv ag | SRC2 inh | NCOA1 inh | COUP-TFII inh | VP16 Luc counter | COUP-TFII conf
CCOC(=O)[C@]12CCCC=C1N(Cc1ccc(OC)cc1)C(=O)[C@@H]2CC(=O)N1CCN(C(=O)c2ccco2)CC1 | nt | nt | nt | 3 | nt | 4 | nt | nt
CCOC(=O)CC[C@@H]1CC[C@]2(CCCN(C(=O)c3cccnc3)C2)O1 | nt | nt | nt | -4 | nt | -6 | nt | nt
Cc1nc2cc(NC(=O)c3ccc(S(=O)(=O)N(C)c4ccccc4)cc3)ccc2o1 | -25 | 2 | -7 | 16 | -19 | 49* | -85 | 26
CCc1c(-c2ccccc2F)ncn1Cc1cccc(-c2ccccc2)c1 | nt | nt | 29 | 2 | nt | 44* | -7 | 7
CCc1ccc(C(=O)Nc2ccc(OC)c(S(=O)(=O)N3CCOCC3)c2)cc1 | -3 | 25 | -1 | -19 | 5 | 15 | nt | nt
Cc1ccc(-c2cc3c(N=O)c4ccccc4c-3n[nH]2)cc1 | 59* | 73* | 42 | 61* | 69* | 84* | 37* | 86*
CCOc1ccc(-n2c(SCC(=O)Nc3ccc(OCc4ccccc4)cc3)nnc2-c2ccc(Cl)cc2)cc1 | nt | nt | nt | -29 | nt | -5 | nt | nt
Cc1nn(-c2ccccc2)c(C)c1C(=O)OC(C)C(=O)NC1CCCCC1 (stereo unspecified) | 11 | 19 | 14 | 19 | -7 | 59* | -1 | 21
O=C(Cc1coc2cc3c(cc12)CCC3)OCC(=O)N1CCCC1=O | 1 | 26 | 12 | 54* | 11 | 44* | 28* | 13
CN(CCOC(=O)c1cc2ccccc2o1)C1CN(Cc2cn(Cc3cccc(F)c3)nn2)S(=O)(=O)C1 (stereo unspecified) | nt | nt | nt | -3 | nt | -9 | nt | nt
O=C1/C(=C/c2ccc(Cl)cc2)SC(=S)N1CCC(=O)N1CCCCC1CCO (stereo unspecified) | 6 | 1 | 4 | 11 | 17 | -2 | nt | nt
CCN1/C(=C/c2ccc3cc(C)ccc3[n+]2CC)Sc2ccccc21 | 89* | 55 | 96* | -30 | 65* | 86* | 1 | 79*
CC1=C(/C=C/C(C)=C/C=C/C(C)=C\C(=O)O)C(C)(C)CCC1 | 17 | -15 | -121 | nt | 3 | -4 | nt | nt
O=C(NC1CCCCC1)C1CCCN(S(=O)(=O)c2ccc(F)cc2)C1 (stereo unspecified) | -14 | 8 | 8 | 6 | 6 | 1 | nt | nt
CNC1=C(N(C(C)=O)c2ccc(Br)cc2)C(=O)c2ccccc2C1=O | 94* | 81* | 97* | 46 | 81* | 48* | 17* | 36
Cc1ccc(NS(=O)(=O)c2cccc(C(=O)NC3CCN(Cc4ccccc4)CC3)c2)cc1 | 48 | 14 | 19 | 15 | 8 | 40* | 3 | 20
CC[n+]1c(/C=C2\Sc3ccccc3N2C)ccc2cccc(C)c21 | 87* | 55 | 84* | -56 | 29 | 80* | 14* | 78*
COc1cc(NC(=O)NC2CCCCN(Cc3cccc(Cl)c3)C2=O)cc(OC)c1 (stereo unspecified) | nt | nt | nt | -25 | nt | -2 | nt | nt
CCC(C(=O)Nc1ccccc1N1CCCC1)c1cccc(OC)c1 (stereo unspecified) | nt | nt | nt | -30 | nt | -9 | nt | nt
COc1ccc(S(=O)(=O)/N=C2\C=C(Nc3ccc(O)cc3)C(=O)c3ccccc32)cc1 | 95* | 88* | 93* | 74* | 89* | 71* | 83* | 92*
Cc1ccc(NC(=O)COc2ccc(N(C)C(=O)C(C)(C)C)cc2)cc1S(=O)(=O)N1CCCCC1 | 68* | 10 | 25 | 15 | 10 | 74* | 3 | 54*
CC1(C(=O)Nc2ccc3[nH]ncc3c2)CCN1C(=O)Cc1ccc(-c2ccccc2)cc1 (stereo unspecified) | nt | -11 | -7 | 25 | 2 | 47* | 2 | 22
COc1cc(O)c(C(CC(=O)N2CCC(C)CC2)c2ccc3c(c2)OCO3)c(OC)c1 (stereo unspecified) | nt | nt | nt | nt | nt | -6 | nt | nt
CCCCCCn1cc(CN2CC=CS2(=O)=O)nn1 | nt | nt | nt | -16 | nt | 0 | nt | nt
Cc1nn(Cc2ccccc2)c(C)c1NC(=O)CSc1nc(C2CC2)nc2c1cnn2-c1ccccc1 | 0 | 9 | 10 | 13 | -10 | -20 | nt | nt
SMILES | Gli-Sufu block | NCOA3 inh | NR5A2 inv ag | SRC2 inh | NCOA1 inh | COUP-TFII inh | VP16 Luc counter | COUP-TFII conf
NCCN1C(=O)S/C(=C\c2ccc3c(c2)OCO3)C1=O | 19 | 31 | 23 | 69* | 13 | 76* | 27* | 34
COC(=O)[C@]12C[C@H](CC(=O)NCc3cccs3)C(=O)N(CCC3=CCCCC3)C1=C[C@H](C(C)C)O[C@@H]2C1CC1 | nt | nt | nt | -7 | nt | -13 | nt | nt
CC(=O)Nc1c(Br)cc2c(c1Br)C(=O)c1ccccc1-2 | 1 | -4 | 16 | -8 | -26 | 20 | nt | nt
O=C(CSc1nc2ccccc2s1)N/N=C/c1ccccc1C(=O)O | -4 | 17 | 24 | 22 | -5 | 43* | -5 | 17
C=CCN1C(=O)S/C(=C/c2ccc(Sc3nc4ccccc4[nH]3)o2)C1=O | 26 | 17 | 14 | 10 | 3 | 46* | -12 | 11
CN(CC(=O)Nc1ccc(Cl)cc1)C(=O)c1cccc(S(=O)(=O)N2CCN(Cc3ccccc3)CC2)c1 | 40 | -7 | 11 | 20 | 8 | 37* | 1 | 5
COc1ccc(OC)c(S(=O)(=O)N2CCCCC2C(=O)N2CCN(c3ccccc3F)CC2)c1 (stereo unspecified) | nt | nt | nt | 9 | nt | -4 | nt | nt
CC(C)(C)c1ccc(Oc2ccc(N)cn2)cc1 | 27 | 53 | 16 | 86* | 27 | 78* | 76* | 67*
Cc1c(C(C)NC(=O)c2cc(COc3cccc4cnccc34)on2)cnn1C (stereo unspecified) | 17 | 47 | 34 | 44 | 29 | 56* | 5 | 42*
O=C(CCCOc1ccccc1)Nc1cccnc1 | -2 | 6 | -13 | 2 | -5 | -11 | nt | nt
Cc1[nH]nc2ncc(C(=O)c3ccccc3O)cc12 | -11 | 45 | 18 | 46 | 51 | 38* | 15* | 32
CCC(=O)Nc1ccc(NC(=O)CSc2nc3cc4c(cc3cc2C)CCC4)cc1 | 2 | 13 | 55 | 15 | -7 | -7 | nt | nt
Cc1ccc(C(=O)N/N=C/c2cc(Br)ccc2O)cn1 | 19 | 23 | -6 | 28 | 13 | -11 | nt | nt
Cc1cc(C2=NNC(=NC3CC3)SC2)c(C)n1-c1ccccc1F | 93* | 89* | 89* | 93* | 93* | 97* | 94* | 108*
COc1ccc(N(C(=O)c2ccco2)C(C(=O)NC2CCCCC2)c2cccs2)cc1OC (stereo unspecified) | -101 | 12 | 9 | 0 | -10 | -3 | nt | nt
CCN(CC)S(=O)(=O)c1ccc(/C=C/C(=O)Nc2cccc(F)c2)cc1 | 0 | -13 | -8 | 11 | -17 | 38* | -69 | 4
COC(=O)[C@]12C[C@H](CC(=O)N3CCCCC3)C(=O)N(CCc3ccc(OC)c(OC)c3)C1=C[C@H](COCc1ccccc1)O[C@@H]2C | nt | nt | nt | -4 | nt | -7 | nt | nt
Cc1ccc(S(=O)(=O)c2cccc(S(=O)(=O)N3CCCC3)c2)cc1S(=O)(=O)N1CCCC1 | 20 | 13 | 4 | 29 | 16 | 61* | 11 | 24
